Experiment [1] concerns Klebsiella pneumoniae. The following applies: Concentration 32 ug.mL-1;; ASSAY_TEST Inhibition of Bacterial Growth; detection method Absorption (OD600); MEDIA CAMHB; plate type 384well; NBS; CORNING #3640; time 18 hr.
The subject of experiment [2] is Candida albicans. The following applies: Concentration 32 ug.mL-1; ASSAY_TEST Inhibition of Fungal Growth; detection method Absorption (OD530).
For experiment [3], the system named is Cryptococcus neoformans. The following applies: Concentration 32 ug.mL-1; ASSAY_TEST Inhibition of Fungal Growth; detection method Resazurin; Absorption (OD600-OD570); plate type 384well; NBS; CORNING #3640. Background: The colour change of resazurin is a common sign of viable cells or microbes.

Measured potencies and affinities stand elsewhere.

For the molecule `CCOC(=O)c1ccc(NC(=O)Cn2nc3ccc(Sc4cccc(F)c4)nn3c2=O)cc1`, the values for the Inhibition in experiment [1], in experiment [2] and in experiment [3] were 10.14%, 3.42% and -9.72%, respectively.
For `Cc1ccc(NC(=O)Cn2nc3ccc(SC(C)(C)C)nn3c2=O)c(C)c1`, the Inhibition (in general, the relative decrease from the control value, in per cent) in experiment [1] was 14.3%; in experiment [2], 1.14%; in experiment [3] it was -21.84%.
The matching figures for `CCc1nnc2c(=O)n(CC(=O)Nc3cc(Cl)ccc3Cl)c3ccccc3n12`: 6.11%, 2.89% and -19.25%.
As for `CCc1ccc(N(Cc2ccc(C)cc2)S(=O)(=O)c2cccn3cnnc23)cc1`, the Inhibition is -0.39% in experiment [1], 4.26% in experiment [2] and -5.61% in experiment [3].
On the same counts, the results for `COc1ccc(-c2cc3c4nn(CC(=O)Nc5c(C)cc(C)cc5C)c(=O)n4ccn3n2)cc1` are 6.07%, -1.73% and -15.2%.
On to `O=c1c2sccc2n2c(=O)n(Cc3ccc(F)cc3)nc2n1CCc1ccccc1`, for which the figures for the Inhibition in experiment [1], in experiment [2] and in experiment [3] were 5.57%, 0.78% and -5%, respectively.
Take `COc1ccc(-c2cc3c4nnc(SCC(=O)Nc5cccc(C#N)c5)n4ccn3n2)cc1`: the Inhibition in experiment [1] is recorded as 2.25%; in experiment [2] it was 13.14%; in experiment [3] it was -16.67%.
As to `COc1ccc(NC(=O)Cn2nc3c(Oc4ccccc4)nccn3c2=O)cc1`, the Inhibition in experiment [1] is listed as 8.21%; in experiment [2] it was 3.81%; in experiment [3] it was -6.99%.
Turning to `CC(C)NC(=O)CCn1c(=O)c2cc(Cl)ccc2n2c(=O)n(CC#N)nc12`, the Inhibition in experiment [1] is listed as 4.55%; in experiment [2], 6.33%; in experiment [3], -24.01%.
For the molecule `COc1ccc(NC(=O)CSc2nnc3c(=O)n(-c4ccccc4OC)ccn23)cc1Cl`, the Inhibition in experiment [1] is 12.69%; in experiment [2], 3.75%; in experiment [3], -12.03%.
Turning to `CC(=O)c1ccc(NC(=O)Cn2nc3ccc(-c4ccc(C)c(C)c4)nn3c2=O)cc1`, the Inhibition is 0% in experiment [1], 0.28% in experiment [2] and -8.82% in experiment [3].
For `O=C(Cn1nc2c(N3CCOCC3)nccn2c1=O)NCc1cc(F)cc(F)c1`, the Inhibition was 6.28% in experiment [1], 4.54% in experiment [2] and -8.22% in experiment [3].
Consider `CC(C)c1nnc2c(=O)n(CC(=O)Nc3ccc(F)cc3F)c3ccccc3n12`, for which the Inhibition in experiment [1] is 15.02%; in experiment [2], 0.81%; in experiment [3], -23.4%.
With `O=C(CCc1nnc2ccc(-c3ccc(Cl)cc3)nn12)NCc1ccc(F)cc1Cl`, the Inhibition is reported as 20.9% in experiment [1], 0.76% in experiment [2] and -15.23% in experiment [3].
Consider `O=C(Cn1nc2ccc(-c3ccc(Cl)cc3)nn2c1=O)Nc1ccccc1`, for which the Inhibition was 1.21% in experiment [1], 1.7% in experiment [2] and -12.99% in experiment [3].
As for `CSc1cccc(NC(=O)Cn2nc3c(Oc4ccccc4C)nccn3c2=O)c1`, the Inhibition in experiment [1] is 7.38%; in experiment [2] it was -0.96%; in experiment [3] it was -9.56%.
For `O=S(=O)(c1ccc2nncn2c1)N(Cc1ccccc1)c1ccc(F)c(F)c1`, the Inhibition in experiment [1] is 5.23%; in experiment [2], 3.55%; in experiment [3] it was -6.45%.
As for `CCc1ccc(NC(=O)CSc2nnc3c(=O)n(-c4ccccc4)ccn23)cc1`, the Inhibition in experiment [1] is reported as 10.7%; in experiment [2], 2.07%; in experiment [3] it was -14.31%.
In the case of `COc1cc(NC(=O)CSc2nnc3c(=O)n(-c4ccccc4)ccn23)cc(OC)c1`, the Inhibition in experiment [1] is recorded as 17.43%; in experiment [2], 0.46%; in experiment [3], -23.26%.
Regarding `Cc1ccccc1Oc1nccn2c(=O)n(CC(=O)Nc3ccc(Cl)c(Cl)c3)nc12`, the Inhibition in experiment [1] is 6.86%; in experiment [2] it was 2.23%; in experiment [3] it was -12.87%.
As to `CC(C)c1nnc2c(=O)n(CC(=O)Nc3ccc(Cl)c(Cl)c3)c3ccccc3n12`, the Inhibition in experiment [1] is 5.02%; in experiment [2], 3.27%; in experiment [3], -9.31%.
`Cc1cc2nn(CC(=O)N3CCCC3)c(=O)n2c(Nc2ccc(C)c(F)c2)n1`: the Inhibition in experiment [1] is reported as 9.72%; in experiment [2], 0.7%; in experiment [3] it was -5.41%.
Regarding `Cc1oc(-c2ccccc2)nc1CSc1nc2ccccc2n2c(C)nnc12`, the Inhibition in experiment [1] was 7.15%; in experiment [2] it was 9.66%; in experiment [3], -6.62%.
Turning to `Cc1cccc(Sc2nccn3c(=O)n(CC(=O)N4CCN(c5ccccc5)CC4)nc23)c1`, the Inhibition is listed as 4.67% in experiment [1], 0.98% in experiment [2] and -15.76% in experiment [3].
On the same counts, the results for `CCOC(=O)c1ccc(NC(=O)Cn2nc3ccc(-c4ccc(Cl)cc4)nn3c2=O)cc1` are 8.58%, -0.49% and -7.91%.
On to `CCCc1ccc(S(=O)(=O)Nc2ccc3nncn3n2)cc1`, for which the Inhibition in experiment [1] is given as 8.2%; in experiment [2], 1.65%; in experiment [3], -5.43%.
For the molecule `COc1ccc(N2CCN(C(=O)Cn3nc4ccc(S(=O)(=O)C(C)(C)C)nn4c3=O)CC2)cc1`, the results for the Inhibition in experiment [1], in experiment [2] and in experiment [3] were 18.13%, -0.23% and -28.46%, respectively.
For `CC(C)c1ccc(N(Cc2ccccc2)S(=O)(=O)c2cccn3cnnc23)cc1`, the Inhibition in experiment [1] is 5.94%; in experiment [2], 6.69%; in experiment [3], -11.77%.
As to `COc1cccc(-n2ccn3c(SCc4ccc(F)cc4)nnc3c2=O)c1`, the values for the Inhibition in experiment [1], in experiment [2] and in experiment [3] were 3.28%, 1.89% and -13.93%, respectively.
As for `CCc1ccc(NC(=O)Cn2nc3ccc(SC4CCCCC4)nn3c2=O)cc1`, the Inhibition is 3.55% in experiment [1], 2.46% in experiment [2] and -12.68% in experiment [3].
With `CC1CC(C)CN(c2nccn3c(=O)n(CC(=O)Nc4cccc(C(F)(F)F)c4)nc23)C1` (stereo not drawn), the results for the Inhibition in experiment [1], in experiment [2] and in experiment [3] were 12.34%, 1.5% and -9.37%, respectively.

The values above are taken from ChEMBL document CHEMBL4513146, “CO-ADD screening of Karazin Kharkiv National University (Ukraine) compounds”.
